Sampled rows, rich in hits. Any-hit rate of the full collection: about 4.5%.
FXN GAA850 act: increases GAA850 frataxin promoter reporter activity | activation, % at 6 µM | HEK293 lucGAA850 FXN promoter luciferase reporter, 24 h; percent of 10 µM SAHA response | actives 0.56% (n = 360,000) | AID 540364;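 active means activation above the average of all compounds screened plus 3 SD, cutoff fixed separately per campaign, cut at about 7.5% in these data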;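 further: 0% = DMSO wells and 100% = 10 µM SAHA wells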
ssDAF12 agonist: activates DAF-12 receptor from parasite S. stercoralis; HEK293 ssDAF-12/GRIP1 lit1-tk-luc reporter, luminescence; % of 3 µM dafachronic acid response; activation, % at 6.8 µM; actives 1% (n = 370,000); AID 652126;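 active means activation above the mean over all tested compounds plus 3 SD, cut at about 0.9% in these data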;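 further: 0% = DMSO-only wells and 100% = 3 µM delta7-dafachronic acid wells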
DAX1 inh-1: blocks DAX1 repression of SF-1 activated StAR promoter. HEK293T StAR-luciferase reporter, SF-1/DAX-1 repression relief. actives 1.1% (n = 370,000). inhibition, % at 6.8 µM;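 active means inhibition above the mean over all tested compounds plus 3 SD, cut at about 3.6% in these data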;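 further: 0% = DAX-1 cells with DMSO and 100% = cells lacking DAX-1 with DMSO; higher inhibition means more luminescence from relief of DAX-1 repression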
hcDAF-12 act: activates DAF-12 receptor from parasite H. contortus. actives 1.4% (n = 370,000). activation, % at 6.8 µM. HEK293 hcDAF-12 lit1-tk-luc reporter, luminescence; 0% DMSO, 100% Δ7-dafachronic acid. AID 652067;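 active means activation above the mean of all tested compounds plus 3 SD, cut at about 5.5% in these data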;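 further: 100% = response to 3 µM Δ7-dafachronic acid high control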
hgDAF12 agonist: activates the H. glycines DAF-12 receptor ligand-binding domain; activation, % at 6.8 µM; actives 1.8% (n = 370,000); HEK293 GAL4-hgDAF12 UAS-luciferase reporter, agonist luminescence; normalized to butyrate control; AID 687014;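 active means activation above a cutoff set at the mean of all screened compounds plus 3 SD, cut at about 10% in these data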;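 further: 0% = DMSO wells and 100% = sodium butyrate wells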
DAX1 inh-2: NR0B1 (DAX1) inhibition | P51843 | HEK293 Gal4-DAX1 luciferase reporter, luminescence | inhibition, % at 6.75 µM | actives 0.99% (n = 340,000);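 active means inhibition above the mean over all tested compounds plus 3 SD, cut at about 4.2% in these data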;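 further: 0% = DAX1-transfected cells with DMSO and 100% = empty-vector control cells with DMSO; inhibition shows as a rise in luminescence from relieved DAX1 repression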
Target sequence (P51843 207-470 limits assumed): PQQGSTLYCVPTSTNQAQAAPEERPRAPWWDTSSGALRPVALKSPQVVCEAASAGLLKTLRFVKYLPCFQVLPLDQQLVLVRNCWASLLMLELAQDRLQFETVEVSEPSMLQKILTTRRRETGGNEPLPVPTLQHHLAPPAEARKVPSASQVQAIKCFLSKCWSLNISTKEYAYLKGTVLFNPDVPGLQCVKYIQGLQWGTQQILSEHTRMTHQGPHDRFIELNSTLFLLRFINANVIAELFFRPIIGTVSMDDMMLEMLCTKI
DAX1 inh confirm: confirmation of human DAX1 (NR0B1) inhibitors; shares compounds with DAX1 inh-1; HEK293T StAR-promoter luciferase reporter, SF-1/DAX-1 repression; inhibition, % at 6.8 µM; actives 87% (n = 2,400); AID 652134;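 active means inhibition above the average of every tested compound plus 3 SD, cut at about 3.8% in these data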;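 further: 0% = DAX-1 cells with DMSO and 100% = no DAX-1 control cells with DMSO; active compounds raise luminescence by relieving repression of the StAR reporter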
Target sequence (P51843 whole entry, looked up): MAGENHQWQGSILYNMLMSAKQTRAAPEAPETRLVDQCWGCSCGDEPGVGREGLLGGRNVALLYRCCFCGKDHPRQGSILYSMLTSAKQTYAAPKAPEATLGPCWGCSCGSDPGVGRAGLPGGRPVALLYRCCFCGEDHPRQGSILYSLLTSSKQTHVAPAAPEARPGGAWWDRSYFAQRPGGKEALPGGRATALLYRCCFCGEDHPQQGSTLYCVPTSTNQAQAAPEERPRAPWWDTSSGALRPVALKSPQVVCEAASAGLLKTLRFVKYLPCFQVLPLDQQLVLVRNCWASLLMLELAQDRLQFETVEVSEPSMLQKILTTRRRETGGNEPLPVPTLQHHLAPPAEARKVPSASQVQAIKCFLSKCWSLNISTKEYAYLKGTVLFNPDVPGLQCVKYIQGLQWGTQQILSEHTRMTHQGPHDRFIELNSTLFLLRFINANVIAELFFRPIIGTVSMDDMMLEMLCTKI
SF1 AF2mut Luc: nonselective inhibitor or artifact in SF-1 mutant DAX1 counter-screen; shares compounds with DAX1 inh-1; actives 78% (n = 2,400); inhibition, % at 6.8 µM; HEK293 StAR-luciferase, SF-1 AF2 mutant, luminescence;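 active means inhibition above the mean of all tested compounds plus 3 SD, cut at about 3% in these data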;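 further: 0% = DAX-1 transfected cells with DMSO and 100% = cells without DAX-1 with DMSO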
LXR ag: counter-screen for hcDAF-12 agonists: agonists of human LXR-beta. shares compounds with hcDAF-12 act. HEK293 Gal4-LXR tk-luc reporter, luminescence, 24 h; normalized: DMSO 0%, positive control 100%. activation, % at 6.8 µM. 3,400 tested, under 10 active. AID 743027;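 active means mean percent activation of the reporter above a cutoff set as the average over tested compounds plus their standard deviation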
hcDAF12 ag: confirmation of H. contortus DAF-12 agonists. HEK293 hcDAF-12 lit1-tk-luc reporter, luminescence; % of Δ7-dafachronic acid response. shares compounds with hcDAF-12 act. AID 743032. actives 61% (n = 3,400). activation, % at 6.8 µM;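 active means mean activation across triplicate tests above the threshold derived from the earlier primary screen, cut at about 5.5% in these data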;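 further: 0% = DMSO only wells and 100% = 3 µM Δ7-dafachronic acid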
* = called active by the depositor; nt = no result shown.

SMILES | FXN GAA850 act | ssDAF12 agonist | DAX1 inh-1 | hcDAF-12 act | hgDAF12 agonist | DAX1 inh-2 | DAX1 inh confirm | SF1 AF2mut Luc | LXR ag | hcDAF12 ag
COc1ccc(OC)c(NC(=O)C23CCC(C)(C(=O)O2)C3(C)C)c1 (configuration not stated) | 1.1 | -1.4 | -0.4 | 2.6 | 0.4 | -0.4 | nt | nt | nt | nt
O=C(OCc1ccccc1)[C@H](Cc1ccccc1)NC(=O)[C@@H]1CC=C[C@@H]2CCN(Cc3ccc(Cl)cc3)C(=O)[C@@H]21 | nt | -1.3 | nt | -1.4 | -0.9 | nt | nt | nt | nt | nt
CC(=O)c1c(C)nc(Nc2nc(C)c3cc(C)ccc3n2)nc1C | 5.2 | -2.3 | -0.1 | 0.1 | -1.6 | -0.9 | nt | nt | nt | nt
Cc1ccc(SCc2cn3c(C)csc3n2)cc1 | 2.9 | 0.8 | 5.2* | 8.0* | 11.9* | -0.4 | 17.1* | 7.0* | 1.8 | 7.8*
Clc1ccccc1OCc1nc(-c2ccccn2)no1 | 0.2 | 0.6 | 5.7* | 6.6* | 11.2* | 0.5 | 13.8* | 6.6* | 1.2 | 7.8*
Oc1ccc(Br)cc1-c1cc(-c2ccco2)[nH]n1 | 0.7 | -0.1 | 0.5 | 2.9 | 5.5 | 0.4 | nt | nt | nt | nt
Cn1c(SCC(=O)Nc2nccs2)nnc1-c1ccncc1 | 1.1 | -1.2 | -0.1 | -0.5 | 0.1 | -0.7 | nt | nt | nt | nt
COc1ccc(C(=O)Nc2nnc(-c3ccco3)s2)cc1 | -4.5 | 1.1* | 6.9* | 7.7* | 9.1 | -2.1 | 9.0* | 0.9 | 1.2 | 7.2*
Cc1ccc(-c2nnc(Nc3ccccc3)o2)cc1 | -6.3 | -0.2 | 5.5* | 8.0* | 6.2 | -4.7 | 19.0* | 8.6* | 1.6 | 6.5*
CN1CCC(N[C@@H](Cc2c[nH]c3ccccc23)C(=O)NCC(c2ccccc2)c2ccccc2)(C(=O)NC2CCCCC2)CC1 | nt | -1.1 | nt | -0.9 | 1.2 | nt | nt | nt | nt | nt
C[C@H]1COc2cc(Br)ccc2S(=O)(=O)N1Cc1cn(Cc2ccccc2)nn1 | nt | -1.8 | 0.6 | -0.6 | 0.0 | nt | nt | nt | nt | nt
Cc1ccc2c(c1)Cc1nc3ccccc3nc1-2 | 0.8 | 2.8* | 7.4* | 16.5* | 19.8* | -2.1 | 14.3* | 8.5* | 1.6 | 14.7*
Cc1ccc2nc(CSc3nc(C)cc(C)c3C#N)[nH]c2c1 | 4.1 | 2.0* | 5.8* | 16.9* | 9.1 | 1.3 | 13.5* | 7.4* | 1.9 | 20.4*
O=C(OCc1cn(Cc2ccc(C(F)(F)F)cc2)nn1)N1CCCC1 | nt | -1.4 | 0.5 | -1.4 | 0.1 | nt | nt | nt | nt | nt
CSc1ccc(/C=C/c2ccc3cccc(O)c3n2)cc1 | 1.6 | 3.2* | 5.0* | 21.5* | 33.7* | 0.1 | 15.8* | 7.1* | 1.7 | 11.1*
COC(=O)C1CN(Cc2ccc(C)cc2)CCS(=O)(=O)N1Cc1cn(Cc2ccccc2)nn1 (configuration not stated) | nt | -1.3 | -0.6 | -3.9 | 1.5 | nt | nt | nt | nt | nt
CCOC(=O)C1=NNC(C(=O)OCC)C1c1ccccc1 (configuration not stated) | 1.0 | -1.1 | -0.2 | -1.0 | -1.8 | 0.8 | nt | nt | nt | nt
Cc1ccc2oc(C(=O)NCCC3CCCCO3)c(C)c2c1 (configuration not stated) | 1.7 | -0.3 | 10.2* | 8.5* | 12.8* | 0.7 | 7.5* | 4.2* | 1.6 | 14.2*
COC(=O)[C@]1(Cc2ccccc2)NC=C(C(=O)c2ccccc2)[C@@H]1c1cccs1 | nt | -0.7 | 1.1 | 2.9 | 0.5 | nt | nt | nt | nt | nt
COc1cccc(/C=C/C(=O)Oc2ccc(C(=O)c3ccc(F)cc3)cc2)c1 | 1.3 | -1.6 | -0.4 | 0.4 | -2.2 | 1.6 | nt | nt | nt | nt
Cc1ccc(-c2noc(-c3cccs3)n2)cc1 | 6.3 | 0.5 | 6.2* | 8.9* | 16.3* | 3.2 | 16.4* | 11.1* | 2.2 | 15.5*
Oc1ccccc1C=NN1CCN(Cc2ccccc2)CC1 | nt | -1.0 | -0.8 | -1.5 | 6.4 | nt | nt | nt | nt | nt
O=C1NC(c2ccc(O)cc2)Nc2ccccc21 (configuration not stated) | -0.3 | -0.6 | 0.4 | 0.2 | 2.9 | 1.6 | nt | nt | nt | nt
N/C(=N\OC(=O)/C=C/c1ccc(Br)cc1)c1ccccn1 | 0.3 | 2.2* | 4.7* | 8.0* | 12.3* | -0.4 | 9.3* | 7.0* | 1.1 | 8.3*
O=c1cc(-c2ccccc2)oc2cc(O)c(O)c(O)c12 | 2.0 | -1.4 | 5.5* | 3.5 | 10.4 | 1.9 | 9.6* | 5.1* | nt | nt
SMILES | FXN GAA850 act | ssDAF12 agonist | DAX1 inh-1 | hcDAF-12 act | hgDAF12 agonist | DAX1 inh-2 | DAX1 inh confirm | SF1 AF2mut Luc | LXR ag | hcDAF12 ag
COc1ccc(C(CNC(=O)c2oc3ccc(Br)cc3c2C)N2CCCCC2)cc1 (configuration not stated) | 1.8 | -0.8 | 0.8 | -1.4 | 3.0 | -1.3 | nt | nt | nt | nt
Cc1cccnc1Nc1nc(-c2ccccn2)cs1 | -18.1 | -0.6 | -2.9 | 1.4 | 3.5 | -5.0 | nt | nt | nt | nt
CCOC(=O)CN1C(=O)S/C(=C/c2ccc3c(c2)n(C)c(=O)n3C)C1=O | 2.8 | -1.0 | 1.1 | 2.3 | 5.3 | 0.4 | nt | nt | nt | nt
O=S1(=O)N[C@H](Cc2ccccc2)COc2cc(N3CCCCC3)ccc21 | nt | -0.2 | -0.3 | 1.4 | 4.8 | nt | nt | nt | nt | nt
CCCCC(CCC(=O)O)(C(=O)OCC)c1csc(Nc2ccccc2)n1 (configuration not stated) | -0.9 | nt | nt | nt | nt | 0.3 | nt | nt | nt | nt
N/C(=N\C(=S)Nc1ccc2c(c1)OCO2)c1ccccc1 | nt | 1.7* | 21.4* | 6.8* | 20.9* | nt | 14.3* | 8.8* | 2.1 | 10.1*
CC(C)(C)c1ccc(C(=O)Nc2cnccn2)cc1 | 0.4 | 0.5 | 5.3* | 6.7* | 9.9 | -1.0 | 14.1* | 7.3* | 1.5 | 5.2
COc1ccc(NC(=O)c2nc3ccccc3s2)cc1 | 0.6 | 2.5* | 5.0* | 16.6* | 10.3 | -0.8 | 13.2* | 8.2* | 1.9 | 15.2*
CC(C)(C)NC(=O)C(c1cc2ccccc2o1)n1c(-c2ccc(-c3ccccc3)cc2)nc2ccccc21 (configuration not stated) | nt | 4.8* | 10.5* | 20.5* | 24.7* | nt | 13.0* | 9.6* | 2.2 | 25.3*
CCn1c(SCC(=O)C(C)(C)C)nnc1-c1ccccc1OC | 0.3 | -1.5 | -0.7 | 0.2 | 1.0 | 0.8 | nt | nt | nt | nt
CCc1ccc(NC(=O)c2cnn3ccccc23)cc1 | -5.7 | 0.6 | 5.5* | 11.6* | 4.7 | -4.0 | 6.1* | 1.4 | 1.7 | 19.2*
